Tb PFK inh: blocks T. brucei phosphofructokinase. O15648. T. brucei PFK, ADP-Glo luminescence. actives 0.17% (n = 330,000). AID 485367. Potency, µM (top dose mostly 57.5 µM), usual class: inhibitors; also: nearly all actives have a fitted effect of over 60% in size
Target sequence (O15648 whole entry, looked up): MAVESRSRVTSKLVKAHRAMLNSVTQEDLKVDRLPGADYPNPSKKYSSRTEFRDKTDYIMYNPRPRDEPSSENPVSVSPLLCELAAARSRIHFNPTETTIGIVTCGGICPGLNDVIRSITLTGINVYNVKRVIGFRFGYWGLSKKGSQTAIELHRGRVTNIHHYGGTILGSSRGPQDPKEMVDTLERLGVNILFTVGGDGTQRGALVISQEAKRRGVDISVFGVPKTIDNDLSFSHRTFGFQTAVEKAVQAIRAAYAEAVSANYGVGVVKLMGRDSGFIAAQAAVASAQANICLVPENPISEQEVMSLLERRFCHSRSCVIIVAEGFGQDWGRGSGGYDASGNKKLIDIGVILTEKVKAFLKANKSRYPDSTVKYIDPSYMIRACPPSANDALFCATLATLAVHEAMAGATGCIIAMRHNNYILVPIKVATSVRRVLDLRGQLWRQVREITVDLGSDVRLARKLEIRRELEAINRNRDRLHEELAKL
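In TEA buffer at pH 8.0 with 5 mM MgCl2, enzyme (1.25 nM) converted F6P (0.5 mM) and ATP (0.1 mM) for 45 min at room temperature. ADP product was read by luciferase luminescence.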
CBFb-RUNX1 inh: CBF-beta/RUNX1 interaction disruption; Potency, µM (series often up to 59.8 µM), actives largely listed as inhibitors; AID 1477; 230,000 tested, under 10 active; Q01196+Q13951; AlphaScreen CBFb-His/RUNX1-biotin binding, biochemical
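AlphaScreen binding: CBFb-His and RUNX1-biotin (30 nM each) preincubated 20 min, compound added for 15 min, then nickel and streptavidin beads for 90 min, all at room temperature. Disruption of the interaction by any mechanism counts as activity.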
KinaseGlo FLuc: blocks Kinase-Glo luciferase, a counter-screen artifact. Kinase-Glo luciferase, ATP luminescence, 8 min. AID 1379. actives 0.28% (n = 200,000). Q27757. Potency, µM (doses to about 38.3 µM), most hits filed as inhibitors; also: nearly all actives have a fitted effect of over 60% in size
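Luminescence was the read-out, taken after 8-minute incubation at ambient temperature. Luciferase turned over luciferin with 10 uM ATP in imidazole pH 7.2 buffer containing KCl, MgCl2, Tween 20 and BSA.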
GALK inh: blocks human galactokinase activity; P51570; actives 0.007% (n = 270,000); Potency, µM (doses to about 57.5 µM), actives largely listed as inhibitors; Purified GALK, Kinase-Glo residual ATP luminescence
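Kinase-Glo Plus luminescence measured ATP left after a 1 h room-temperature reaction. The reaction used 5 nM GALK, 100 uM galactose and 35 uM ATP at pH 8.0 (20 mM HEPES, 5 mM MgCl2, 60 mM NaCl, 1 mM DTT, 0.01% BSA).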
PKM2 act: PKM2 (human) enzyme activation | purified PKM2, Kinase-Glo ATP luminescence, activation; response scale: 0% is enzyme alone, no compound | P14618 | actives 0.34% (n = 260,000) | Potency, µM (series often up to 57.5 µM), most hits filed as activators | AID 1631; also: nearly all actives have a fitted effect of over 55% in size
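hPK-M2, >95% pure; 0.1 mM ADP / 0.5 mM PEP final; imidazole pH7.2 buffer w/ 7 mM MgCl2, 50 mM KCl; 1 h RT; Kinase-Glo lum. Intermediate enzyme activity for dual inhibitor/activator qHTS.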
A number is an active result; [ ] = remark or other dose. Shown are actives, neighbours in structure and some others; about 0.56% of the full set was active somewhere. Calls follow the shape of the dose curve; as a rule, active = well fitted curve in the direction sought with a large enough effect; inconclusive = small, poorly fitted or top-dose-only effect, or another doubt; inactive = no such curve, though single readings can be large; an effect the other way counts as inactive or inconclusive.

For O=C(NCCCCN1CCCC1)c1ccc(-n2c(=O)c(=O)[nH]c3ccccc32)cc1 the results were KinaseGlo FLuc inactive.
Screening CCn1cc([N+](=O)[O-])c(C(=O)N2N=C(c3ccc4ccccc4c3)CC2c2cc(Br)ccc2O)n1 (stereo not given) returned Tb PFK inh inactive, CBFb-RUNX1 inh inactive, KinaseGlo FLuc inactive, GALK inh inactive and PKM2 act inactive.
`O=C(O)C1CC(=O)N(CCC23CC4CC(CC(C4)C2)C3)C(=Nc2ccccc2)S1` (stereo not given) gave KinaseGlo FLuc inactive.
Screening CCc1cccc(NS(=O)(=O)c2ccc3c(c2)oc(=O)n3C)c1 returned Tb PFK inh inactive, CBFb-RUNX1 inh inactive, KinaseGlo FLuc inactive, GALK inh inactive and PKM2 act 3.16µM.
Screening COC(=O)Cc1ccc2sc(-c3ccccc3)nc2c1 returned Tb PFK inh inactive, CBFb-RUNX1 inh inactive, KinaseGlo FLuc 12.6µM, GALK inh inactive and PKM2 act inactive.
For CC(=NCc1ccco1)c1c(C)[nH]n(-c2nc3ccccc3s2)c1=O the results were Tb PFK inh inactive, CBFb-RUNX1 inh inactive, GALK inh inactive and PKM2 act inactive.
Cn1c(=O)oc2cc(S(=O)(=O)Nc3ccccc3)ccc21 was read as Tb PFK inh inactive, CBFb-RUNX1 inh inactive, KinaseGlo FLuc inactive, GALK inh inactive and PKM2 act 2.51µM.
Screening C/C(=N/NC(=O)c1cccs1)c1c(C)[nH]n(-c2nc3ccccc3s2)c1=O returned Tb PFK inh inactive, CBFb-RUNX1 inh inconclusive, KinaseGlo FLuc 10µM and PKM2 act inactive.
COc1ccc(S(=O)(=O)Nc2ccc3c(c2)OCO3)cc1C was read as Tb PFK inh inactive, CBFb-RUNX1 inh inactive, KinaseGlo FLuc inactive, GALK inh inactive and PKM2 act inactive.
`CC(C)(C)c1ccc(S(=O)(=O)/C=C\C#N)cc1` gave CBFb-RUNX1 inh inactive and KinaseGlo FLuc inactive.
O=[N+]([O-])c1ccc(NCCNS(=O)(=O)c2ccccc2)cc1 was read as Tb PFK inh inactive, CBFb-RUNX1 inh inactive, KinaseGlo FLuc inactive, GALK inh inactive and PKM2 act inactive.
CN1CCC(CNC(=O)c2ccc(Cc3nc4ccccc4[nH]3)cc2)CC1 was read as KinaseGlo FLuc inactive.
`N/C(=N\OC(=O)c1ccc(Cl)cc1Cl)c1ccccc1` gave Tb PFK inh inactive, CBFb-RUNX1 inh inactive, KinaseGlo FLuc 11.2µM, GALK inh inactive and PKM2 act inactive.
Screening CCc1cc(C(C)=O)c(O)cc1OCCCCCC(C)(C)c1nn[nH]n1 returned CBFb-RUNX1 inh inactive, KinaseGlo FLuc inactive and PKM2 act inactive.
Screening COC(=O)C1=C(C(=O)OC)[C@@H]2Nc3ccccc3[C@@]23C[C@@H](C(=O)OC)N(S(=O)(=O)c2ccc(Br)cc2)C3=N1 returned CBFb-RUNX1 inh inactive[13.1 µM], KinaseGlo FLuc inactive[7.66 µM] and PKM2 act inactive[11.5 µM].
For c1cc(-c2cnn3cc(-c4ccc(OCCN5CCCCC5)cc4)cnc23)ccn1 the results were CBFb-RUNX1 inh inactive.
`CN(C)c1ccc(C(=C2C=CC(=[N+](C)C)C=C2)c2ccc(N(C)C)cc2)cc1` gave KinaseGlo FLuc 5.01µM.
CC1=C(C#N)C(=O)N(C2CCS(=O)(=O)C2)C(=O)/C1=C\c1ccco1 (stereo not given) was read as Tb PFK inh 15.1µM and PKM2 act inactive.
Screening COC(=O)[C@@H](NC(=O)N1CCc2nc(-c3ccc(OC)cc3C)c3c(c2C1)CO[C@@H](c1ccccc1)C3)C(C)C returned CBFb-RUNX1 inh inactive[13.1 µM], KinaseGlo FLuc inactive[7.66 µM] and PKM2 act inactive[11.5 µM].
Screening CN(C)c1ccc(C(=C2C=CC(=[N+](C)C)C=C2)c2ccccc2)cc1 returned CBFb-RUNX1 inh inconclusive and KinaseGlo FLuc inactive[7.66 µM].
For COc1ccc(C(=O)O/N=C(\C)c2ccccc2)cc1 the results were Tb PFK inh inactive, CBFb-RUNX1 inh inactive, KinaseGlo FLuc 12.6µM, GALK inh inactive and PKM2 act inactive.
Screening NC(=O)CC(NC(=O)Cc1ccc(Br)cc1)c1ccc(NCCc2ccccc2F)c([N+](=O)[O-])c1 (stereo not given) returned Tb PFK inh inactive, CBFb-RUNX1 inh inactive, GALK inh inactive and PKM2 act 1.58µM.
For O=c1c(O[C@@H]2O[C@H](CO)[C@H](O)[C@H](O)[C@H]2O)c(-c2ccc(O)c(O)c2)oc2cc(O)cc(O)c12 the results were Tb PFK inh 6.75µM, CBFb-RUNX1 inh inactive, GALK inh inactive and PKM2 act inactive.
Screening O=C(N/N=C/c1ccc([N+](=O)[O-])o1)c1cc(-c2ccc(-c3ccccc3)cc2)nc2ccccc12 returned Tb PFK inh inactive, CBFb-RUNX1 inh inactive, KinaseGlo FLuc 11.2µM, GALK inh inactive and PKM2 act inactive.
For Cn1c(=O)oc2cc(S(=O)(=O)Nc3cccc(C(=O)O)c3)ccc21 the results were Tb PFK inh inactive, CBFb-RUNX1 inh inactive, KinaseGlo FLuc inactive, GALK inh inactive and PKM2 act inactive.
`COc1cc(N2C(=O)C=CC2=O)c(OC)cc1Cl` gave Tb PFK inh inactive, CBFb-RUNX1 inh inactive, GALK inh inactive and PKM2 act 8.91µM.
`O=C(OCC(=O)N1CCN(C(=O)c2ccco2)CC1)c1cc(-c2ccc(Cl)c(Cl)c2Cl)nc2ccccc12` gave Tb PFK inh inactive, CBFb-RUNX1 inh inactive, KinaseGlo FLuc inactive, GALK inh inactive and PKM2 act inconclusive.
Cc1nc2nc(-c3ccc(F)cc3)cn2nc1C was read as Tb PFK inh inactive and GALK inh inactive.
CCn1cc([N+](=O)[O-])c(C(=O)N2N=C(c3ccc(O)c(OC)c3)CC2c2ccccc2O)n1 (stereo not given) was read as Tb PFK inh inactive, CBFb-RUNX1 inh inconclusive, KinaseGlo FLuc inactive and PKM2 act 17.8µM.
For CC(=O)c1c(C)[nH]c(C(=O)Nc2cccc(S(=O)(=O)N(C)C)c2)c1C the results were Tb PFK inh inactive, CBFb-RUNX1 inh inactive, KinaseGlo FLuc inactive, GALK inh inactive and PKM2 act inconclusive.
`O=C(N/N=C/c1ccc([N+](=O)[O-])o1)c1cc(-c2ccncc2)nc2ccccc12` gave Tb PFK inh inactive, CBFb-RUNX1 inh inactive, KinaseGlo FLuc inactive and PKM2 act inactive.
O=C(Cc1ccc2c(c1)OCCO2)N1CCN(S(=O)(=O)c2cccc(C(F)(F)F)c2)CC1 was read as Tb PFK inh inactive, CBFb-RUNX1 inh inactive, KinaseGlo FLuc inactive, GALK inh inactive and PKM2 act inactive.

Source: PubChem (National Center for Advancing Translational Sciences (NCATS))
